Bioassay records (PubChem)
A selection: hits, their analogues and other compounds. The true share with any hit is near 3.4%.
FBW7 activator: activators of human E3 ligase FBW7; hit rate 0.13% among 650,000; Q969H0; AlphaScreen FBW7–phospho-cyclin E peptide binding, activator screen; normalized activity (activation), % at 26.1 µM; in the data active = normalized activity above about 1.9%;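 note: purified mutant Fbw7 with reduced substrate affinity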
Target sequence (Q969H0 whole entry, looked up): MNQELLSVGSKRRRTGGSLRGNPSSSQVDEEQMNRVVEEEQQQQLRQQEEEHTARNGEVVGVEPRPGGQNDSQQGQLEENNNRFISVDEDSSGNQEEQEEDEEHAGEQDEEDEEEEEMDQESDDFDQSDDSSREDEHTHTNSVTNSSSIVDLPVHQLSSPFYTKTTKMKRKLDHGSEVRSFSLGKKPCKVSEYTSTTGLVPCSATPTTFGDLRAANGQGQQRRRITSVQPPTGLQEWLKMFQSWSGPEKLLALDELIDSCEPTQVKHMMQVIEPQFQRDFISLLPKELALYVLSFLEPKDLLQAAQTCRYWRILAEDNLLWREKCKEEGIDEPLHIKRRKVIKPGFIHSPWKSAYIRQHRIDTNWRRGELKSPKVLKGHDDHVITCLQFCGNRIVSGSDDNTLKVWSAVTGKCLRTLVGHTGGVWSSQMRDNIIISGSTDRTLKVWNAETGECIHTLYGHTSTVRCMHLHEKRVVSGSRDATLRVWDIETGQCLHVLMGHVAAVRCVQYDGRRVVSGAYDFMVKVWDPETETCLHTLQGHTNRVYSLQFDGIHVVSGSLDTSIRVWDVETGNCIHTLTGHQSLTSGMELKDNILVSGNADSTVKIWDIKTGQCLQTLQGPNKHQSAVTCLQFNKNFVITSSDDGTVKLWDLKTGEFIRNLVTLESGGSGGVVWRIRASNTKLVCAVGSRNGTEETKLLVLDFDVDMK
TEAD-YAP inh: TEAD-YAP interaction inhibition | hit rate 1.4% among 640,000 | inhibition, % at 9.12 µM | HEK-TIYL cells, TEAD-Gal4/YAP UAS-luciferase luminescence | AID 1259422; in the data active = inhibition above about 32%;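 note: 0% = median of test compound wells and 100% = reference inhibitor wells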
GPR151 activ: activates the human receptor GPR151; hit rate 1% among 650,000; AID 1508602; activation, % at 11.2 µM; PathHunter beta-arrestin GPR151 cells, luminescence; Q8TDV0; in the data active = activation above about 4.9%;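 note: 0% = median of compound wells and 100% = cells with positive control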
MITF inh: human MITF inhibition, primary screen; O75030; AlphaScreen MITF homodimerization, bead proximity signal; inhibition, % at 2.6 µM; hit rate 0.91% among 650,000; AID 1259374; in the data active = inhibition above about 50%;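 note: 0% = vehicle wells with protein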
MITF confirm: human MITF inhibition, confirmation | shares compounds with MITF inh | AlphaScreen MITF homodimerization, biotin/His-MITF beads | inhibition, % at 2.6 µM | hit rate 16% among 4,700 | AID 1259372;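 active = inhibition above a cutoff derived from the DMSO control wells, cut at about 28% in these data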;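 note: 0% = MITF dimer wells with DMSO only; inhibitors lower the bead chemiluminescence by keeping MITF from dimerizing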
AlphaScreen DR: AlphaScreen optical interference, dose response counter-screen. shares compounds with MITF inh. AlphaScreen optical interference counterscreen, cell-free. IC50, µM. hit rate 6% among 480. AID 1259373; call rule not given here
AlphaScreen intf2: optically interferes with AlphaScreen signal; shares compounds with MITF inh; LysRS AlphaScreen counterscreen, signal interference, triplicate; inhibition, % at 2.6 µM; hit rate 7.6% among 4,700; AID 1259376;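 active = inhibition above a cutoff derived from the DMSO control wells, cut at about 30% in these data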
* marks the source's active call; other numbers are inactive results; . = no result shown; ! = not confirmed by another sample.

SMILES	FBW7 activator	TEAD-YAP inh	GPR151 activ	MITF inh	MITF confirm	AlphaScreen intf2	others
O=C1CC(N2CCN(CC3CCCO3)CC2)C(=O)N1Cc1ccccc1 (stereo unspecified)	0	4	1	75*	11	18
COc1cc(CN2CCC(N3CCCCC3)CC2)cc(OC)c1OC	0	-7	1	1	.	.
Clc1ccc(OCCCCN2CCNCC2)cc1	0	-15	2	-2	.	.
Cc1c(C(=O)c2ccccc2)oc2ccc(NC(=O)c3cccs3)cc12	0	-54	-1	5	.	.
CC(C)(C)C(=O)COC(=O)c1cccc(N2C(=O)c3ccccc3C2=O)c1	0	1	0	53*	7	-2
COc1ccc(N(C2=NCCCS2)S(=O)(=O)c2ccc(OC)cc2)cc1	0	5	0	56*	-12	-4
CCN(CC)c1ccc2cc(Cl)c(=O)oc2c1	1	-14	0	-27	.	.
O=C(NCc1cccs1)c1nc2c(nnn2Cc2ccc(F)cc2)c(=O)[nH]1	0	0	0	9	.	.
O=C(O)c1cc(N/N=C/c2ccccc2[N+](=O)[O-])ccc1Cl	0	-47	-3	1	.	.
CCCNc1nc(Nc2ccccc2)c2cnn(C)c2n1	0	2	-1	112*	17	12
Cc1nc(NCC(C)C)c2c3c(sc2n1)CCCC3	0	5	1	52*	12	17
COC(=O)c1cccc(NC(=O)CCOc2ccccc2)c1	0	-11	-1	51*	0	7
O=C(O)CCC/C=C\C[C@@H]1[C@@H](/C=C/[C@@H](O)COc2cccc(C(F)(F)F)c2)[C@H](O)C[C@@H]1O	.	.	4	-5	.	.
COc1cccc(COC(=O)Nc2ccc(-c3cn[nH]c3)cc2N(C)CCN(C)C)c1	1	-16	-1	68*	73*	11	AlphaScreen DR=>6.5
CC(C)CC(c1nnnn1CC1CCCO1)N1CCN(c2cccc(Cl)c2)CC1 (stereo unspecified)	0	2	0	84*	3	9
CCOC(=O)C1=C(C)NC(=O)NC1c1cccc(OCC)c1O (stereo unspecified)	0	-2	1	11	.	.
Cc1cc(C(=O)O)ccc1-c1ccc(/C=C2/NC(=O)NC2=O)o1	0	12	1	67*	68*	20	AlphaScreen DR=>6.5
N#C/C(=C\C=C\c1ccco1)C(N)=S	-1	0	-1	65*	60*	87*
CC(C)CC(=O)N1CCN(Cc2cccc(C(F)(F)F)c2)CC1	0	19	0	56*	-11	-8
O=C(O)CCCC[C@@H]1SC[C@@H]2NC(=O)N[C@@H]21	-1	.	0	122*	124*	100*
Cc1ccc(-c2[nH]ncc2CN2CCN(C)CC2)cc1	1	6	-1	69*	-11	-4
O=C(Nc1ccccc1)c1csc(Nc2nccc3ccccc23)n1	0	-15	-3	5	.	.
COc1ccc(Br)cc1CN(CCCN(C)C)CCCN(C)C	0	-6	1	48	.	.
O=C(O)CC(CCc1ccccc1)CC(=O)O	0	18	0	61*	18	16
COc1ccc(S(=O)(=O)NCCCCCC(=O)NCCc2ccc(Cl)cc2)cc1	0	3	0	-5	.	.
SMILES	FBW7 activator	TEAD-YAP inh	GPR151 activ	MITF inh	MITF confirm	AlphaScreen intf2	others
CCOC(=O)c1cn(C)c(=O)c2ccccc12	0	-15	-1	-21	.	.
Cc1ccc2c(CSc3n[nH]c(N)n3)cc(=O)oc2c1	0	5	-1	-2	.	.
O=C(Nc1ccc(N2CCOCC2)cc1)c1csc(N2CCC(N3CCOCC3)CC2)n1	0	-24	0	0	.	.
COc1ccc(CN2CCN(C3CC4CCC3C4)CC2)cc1 (stereo unspecified)	1	-5	0	77*	1	1
Cc1ccc(CN2CCN(CCCc3ccccc3)CC2)cc1	0	6	2	66*	-13	-2
O=C(NCCN1CCOCC1)c1ccn(-c2ccnc(Nc3ccc(N4CCOCC4)cc3)c2)n1	0	-4	0	-5	.	.
O=C(Nc1cccc(NC(=O)c2ccccc2F)c1)c1ccccc1F	0	-8	1	13	.	.
O=c1c(O)c(-c2ccc(O)cc2O)oc2cc(O)cc(O)c12	0	0	0	67*!	43*	-7	AlphaScreen DR=>6.5
COc1cc(C(=O)OCC(=O)NC(C)C)c([N+](=O)[O-])cc1OC	0	6	-2	9	.	.
O=C(NCc1ccccc1)c1nnc(Cc2cccc(Cl)c2)o1	0	-5	0	-2	.	.
COc1ccc(S(=O)(=O)N2CCC(N3CCN(c4ccccc4OC)CC3)CC2)cc1	1	1	-1	89*	3	13
O=C(CCCCC(=O)N/N=C\c1ccco1)N/N=C\c1ccco1	0	-9	1	-9	.	.
c1ccc(CCn2nnnc2CN2CCN(c3ccccc3)CC2)cc1	0	2	0	5	.	.
COc1ccc(Cl)cc1C(=O)Nc1nc2ccc(S(C)(=O)=O)cc2s1	0	-3	-1	5	.	.
O=C(NCCO)c1ccc(-c2cnc3c(n2)[nH]c(=O)n3C2CCCCC2)cc1	0	6	1	-6	.	.
COc1ccc(CN2CCN(Cc3cccc(F)c3)CC2)c(OC)c1	1	-2	-2	85*	4	14
C[C@H]1C(=O)N2CCN(C(=O)NCc3ccccc3)C[C@@H]2C(=O)N1C	0	9	-1	76*	73*	-7	AlphaScreen DR=>6.5
CC(C)n1c(-c2cccs2)nc2c(NCc3cccc(C(F)(F)F)c3)ncnc21	0	1	3	-13	.	.
Cc1ccc2cc(CN(CCO)C(=O)c3ccc(Cl)cc3)c(=O)[nH]c2c1	0	-10	-1	54*	22	9
CCOc1ccc(CN2CCN(Cc3ccc(SC)cc3)CC2)cc1	0	10	1	21	.	.
COc1ccc(F)c(CN2CCN(C3CCCC3)C(CCO)C2)c1 (stereo unspecified)	0	6	1	4	.	.
CC1(C)CC(=O)C=C(Nc2sc3c(c2C(N)=O)CCCC3)C1	0	10	1	81*	2	33*
